Experimental data: the supplement of paper PMC11732987, “Enantioselective OTUD7B fragment discovery through chemoproteomics screening and high-throughput optimisation” (Communications Chemistry, 2025)

Experiments:
Test in all cases: log2 ratio of Biotin-Ahx-Ub-VS probe labelling (fragment/DMSO); higher = less target engagement (more negative = stronger competition), active = hit call of the paper (q ≤ 0.05, log2 ratio ≤ -1)
Details in all cases: compound concentration: 200 uM; treatment time: 3 h
USP42 = molecular target: T1, USP42 (UniProt Q9H9J4)
T1 sequence (whole entry): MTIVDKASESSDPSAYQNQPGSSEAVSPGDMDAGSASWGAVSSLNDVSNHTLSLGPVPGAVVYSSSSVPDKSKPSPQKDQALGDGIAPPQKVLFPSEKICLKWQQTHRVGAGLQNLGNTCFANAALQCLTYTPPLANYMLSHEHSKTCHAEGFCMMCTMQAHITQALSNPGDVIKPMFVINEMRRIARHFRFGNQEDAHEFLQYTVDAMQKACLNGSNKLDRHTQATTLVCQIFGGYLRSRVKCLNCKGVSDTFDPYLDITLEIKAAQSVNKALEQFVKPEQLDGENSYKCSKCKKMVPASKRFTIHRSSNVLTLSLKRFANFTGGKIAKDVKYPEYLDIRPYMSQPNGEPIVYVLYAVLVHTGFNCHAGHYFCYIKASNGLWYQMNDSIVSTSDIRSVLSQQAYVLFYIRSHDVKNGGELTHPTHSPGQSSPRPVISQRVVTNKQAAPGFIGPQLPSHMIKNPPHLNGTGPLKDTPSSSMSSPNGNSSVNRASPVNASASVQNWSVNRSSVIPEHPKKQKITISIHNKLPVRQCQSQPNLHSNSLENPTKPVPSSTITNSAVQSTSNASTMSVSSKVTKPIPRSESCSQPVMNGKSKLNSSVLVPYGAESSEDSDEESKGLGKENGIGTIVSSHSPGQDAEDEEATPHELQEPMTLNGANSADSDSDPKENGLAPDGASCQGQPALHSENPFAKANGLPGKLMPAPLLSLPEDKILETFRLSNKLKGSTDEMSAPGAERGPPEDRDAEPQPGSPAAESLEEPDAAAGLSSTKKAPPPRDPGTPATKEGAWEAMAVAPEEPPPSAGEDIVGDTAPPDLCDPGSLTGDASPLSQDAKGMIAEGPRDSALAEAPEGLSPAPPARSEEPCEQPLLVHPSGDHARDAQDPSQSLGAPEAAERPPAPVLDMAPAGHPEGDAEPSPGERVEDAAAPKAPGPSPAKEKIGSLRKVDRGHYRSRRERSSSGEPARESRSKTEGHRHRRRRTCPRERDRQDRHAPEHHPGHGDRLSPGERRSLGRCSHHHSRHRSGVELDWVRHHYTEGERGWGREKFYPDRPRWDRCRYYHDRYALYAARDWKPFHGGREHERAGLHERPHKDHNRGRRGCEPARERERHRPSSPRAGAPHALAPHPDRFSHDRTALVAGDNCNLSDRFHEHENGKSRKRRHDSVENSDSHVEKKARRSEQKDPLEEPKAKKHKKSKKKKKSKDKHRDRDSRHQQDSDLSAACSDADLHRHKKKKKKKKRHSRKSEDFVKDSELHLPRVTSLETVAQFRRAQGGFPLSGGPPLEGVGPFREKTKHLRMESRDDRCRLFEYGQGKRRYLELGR
How it was run: (§1)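 In triplicate, 495 µg of HEK293T lysate per sample was incubated with fragment at 200 µM or vehicle for 3 h. Biotin-Ahx-Ub-VS was then added to 0.5 µM final for 1 h, and labelled DUBs were captured with NeutrAvidin, digested with LysC and trypsin, and measured by diaPASEF LC-MS/MS. Data are average log2 fragment/vehicle ratios by unpaired t-test from global-median-normalised Spectronaut label-free quantities, restricted to proteins with ≥2 unique peptides.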

USP46 = USP46 (UniProt P62068)
How it was run: as §1

USP47 = molecular target: T2, USP47 (UniProt Q96K76)
T2 sequence (whole entry): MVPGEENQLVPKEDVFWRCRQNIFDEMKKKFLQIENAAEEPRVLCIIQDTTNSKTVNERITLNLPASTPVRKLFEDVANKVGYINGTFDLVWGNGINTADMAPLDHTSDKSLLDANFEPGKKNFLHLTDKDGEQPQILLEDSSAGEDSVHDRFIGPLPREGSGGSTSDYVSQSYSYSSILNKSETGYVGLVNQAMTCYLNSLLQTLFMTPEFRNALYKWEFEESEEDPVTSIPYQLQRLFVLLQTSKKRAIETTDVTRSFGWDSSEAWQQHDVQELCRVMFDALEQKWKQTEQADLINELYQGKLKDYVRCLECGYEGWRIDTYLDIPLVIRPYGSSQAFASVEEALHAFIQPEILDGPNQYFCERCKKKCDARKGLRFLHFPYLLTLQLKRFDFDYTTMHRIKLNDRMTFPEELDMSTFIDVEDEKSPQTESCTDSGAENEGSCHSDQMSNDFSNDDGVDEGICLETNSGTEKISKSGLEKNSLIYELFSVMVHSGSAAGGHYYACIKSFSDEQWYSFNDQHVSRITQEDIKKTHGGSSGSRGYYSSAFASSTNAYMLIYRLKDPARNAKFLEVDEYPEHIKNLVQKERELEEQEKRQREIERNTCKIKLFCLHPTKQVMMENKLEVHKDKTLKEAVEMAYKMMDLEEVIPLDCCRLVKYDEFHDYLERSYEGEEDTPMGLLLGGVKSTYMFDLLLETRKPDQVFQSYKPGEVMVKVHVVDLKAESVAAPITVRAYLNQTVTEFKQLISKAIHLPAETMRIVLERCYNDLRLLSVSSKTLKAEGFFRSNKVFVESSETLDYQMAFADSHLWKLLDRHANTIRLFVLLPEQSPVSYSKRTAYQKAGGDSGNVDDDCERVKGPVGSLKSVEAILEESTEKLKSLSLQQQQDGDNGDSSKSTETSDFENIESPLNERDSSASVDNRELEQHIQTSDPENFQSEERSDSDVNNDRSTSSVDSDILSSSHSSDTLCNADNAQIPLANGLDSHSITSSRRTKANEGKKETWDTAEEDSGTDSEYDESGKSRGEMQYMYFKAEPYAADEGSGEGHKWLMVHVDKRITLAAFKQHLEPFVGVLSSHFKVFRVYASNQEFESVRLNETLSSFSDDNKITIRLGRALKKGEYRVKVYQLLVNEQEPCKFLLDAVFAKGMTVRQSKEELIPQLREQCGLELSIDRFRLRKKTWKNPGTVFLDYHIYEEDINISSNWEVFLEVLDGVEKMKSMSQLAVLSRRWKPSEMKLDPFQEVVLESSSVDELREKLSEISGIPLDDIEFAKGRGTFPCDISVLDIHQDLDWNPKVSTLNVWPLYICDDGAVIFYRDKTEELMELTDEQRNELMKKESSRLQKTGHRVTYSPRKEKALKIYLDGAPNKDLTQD
How it was run: as §1

USP48 = molecular target: T3, USP48 (UniProt Q86UV5)
T3 sequence (whole entry): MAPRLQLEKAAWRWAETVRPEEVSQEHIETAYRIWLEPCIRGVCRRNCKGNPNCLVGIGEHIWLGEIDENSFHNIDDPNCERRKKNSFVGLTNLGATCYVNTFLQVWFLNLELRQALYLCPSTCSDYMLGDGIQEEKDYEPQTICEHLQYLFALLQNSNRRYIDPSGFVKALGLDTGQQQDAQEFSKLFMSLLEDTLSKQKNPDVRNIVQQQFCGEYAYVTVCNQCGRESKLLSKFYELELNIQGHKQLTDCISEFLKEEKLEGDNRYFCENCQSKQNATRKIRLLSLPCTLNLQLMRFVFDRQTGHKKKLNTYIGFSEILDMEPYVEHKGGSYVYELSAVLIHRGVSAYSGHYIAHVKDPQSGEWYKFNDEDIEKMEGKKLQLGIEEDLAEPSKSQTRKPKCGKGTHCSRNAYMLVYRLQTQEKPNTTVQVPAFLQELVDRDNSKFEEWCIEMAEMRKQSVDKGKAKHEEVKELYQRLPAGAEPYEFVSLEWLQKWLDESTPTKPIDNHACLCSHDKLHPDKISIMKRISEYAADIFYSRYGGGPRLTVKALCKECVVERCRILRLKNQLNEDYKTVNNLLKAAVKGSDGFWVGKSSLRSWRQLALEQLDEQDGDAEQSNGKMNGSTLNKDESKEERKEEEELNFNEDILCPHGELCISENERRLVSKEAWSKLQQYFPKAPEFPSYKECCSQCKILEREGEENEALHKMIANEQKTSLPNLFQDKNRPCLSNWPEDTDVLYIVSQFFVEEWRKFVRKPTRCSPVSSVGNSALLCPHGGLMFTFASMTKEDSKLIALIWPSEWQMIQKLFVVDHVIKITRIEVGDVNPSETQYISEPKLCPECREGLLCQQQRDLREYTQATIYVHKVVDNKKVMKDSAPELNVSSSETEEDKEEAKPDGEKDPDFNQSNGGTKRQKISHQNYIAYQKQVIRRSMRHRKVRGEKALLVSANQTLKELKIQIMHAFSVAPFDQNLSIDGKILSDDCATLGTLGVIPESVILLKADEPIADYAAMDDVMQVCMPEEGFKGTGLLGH
How it was run: as §1

USP5 = molecular target: T4, USP5 (UniProt P45974)
T4 sequence (whole entry): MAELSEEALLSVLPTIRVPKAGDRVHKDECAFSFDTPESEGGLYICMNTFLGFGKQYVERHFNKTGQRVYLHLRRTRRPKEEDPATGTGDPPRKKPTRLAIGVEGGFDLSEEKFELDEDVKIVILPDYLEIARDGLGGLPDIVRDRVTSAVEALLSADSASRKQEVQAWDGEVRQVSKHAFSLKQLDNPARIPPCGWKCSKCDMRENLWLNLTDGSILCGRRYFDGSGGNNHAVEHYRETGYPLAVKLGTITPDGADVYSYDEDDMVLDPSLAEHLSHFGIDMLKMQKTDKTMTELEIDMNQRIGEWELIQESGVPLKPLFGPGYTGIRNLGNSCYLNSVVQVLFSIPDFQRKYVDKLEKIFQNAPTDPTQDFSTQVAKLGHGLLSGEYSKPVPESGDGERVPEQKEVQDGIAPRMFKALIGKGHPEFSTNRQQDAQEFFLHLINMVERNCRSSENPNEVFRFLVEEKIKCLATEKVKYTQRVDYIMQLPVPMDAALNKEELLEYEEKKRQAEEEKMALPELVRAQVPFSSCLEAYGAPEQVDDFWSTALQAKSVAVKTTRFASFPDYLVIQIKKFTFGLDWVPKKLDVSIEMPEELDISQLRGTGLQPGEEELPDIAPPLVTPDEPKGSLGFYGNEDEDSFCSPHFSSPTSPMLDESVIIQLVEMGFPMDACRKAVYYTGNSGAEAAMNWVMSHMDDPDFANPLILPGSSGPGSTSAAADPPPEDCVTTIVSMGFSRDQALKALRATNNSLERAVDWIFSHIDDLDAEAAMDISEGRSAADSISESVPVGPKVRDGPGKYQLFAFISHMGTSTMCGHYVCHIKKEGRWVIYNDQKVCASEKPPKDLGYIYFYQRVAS
How it was run: as §1

USP54 = USP54 (UniProt Q70EL1)
How it was run: as §1

USP7 = USP7 (UniProt Q93009)
How it was run: as §1

USP8 = molecular target: T5, USP8 (UniProt P40818)
T5 sequence (whole entry): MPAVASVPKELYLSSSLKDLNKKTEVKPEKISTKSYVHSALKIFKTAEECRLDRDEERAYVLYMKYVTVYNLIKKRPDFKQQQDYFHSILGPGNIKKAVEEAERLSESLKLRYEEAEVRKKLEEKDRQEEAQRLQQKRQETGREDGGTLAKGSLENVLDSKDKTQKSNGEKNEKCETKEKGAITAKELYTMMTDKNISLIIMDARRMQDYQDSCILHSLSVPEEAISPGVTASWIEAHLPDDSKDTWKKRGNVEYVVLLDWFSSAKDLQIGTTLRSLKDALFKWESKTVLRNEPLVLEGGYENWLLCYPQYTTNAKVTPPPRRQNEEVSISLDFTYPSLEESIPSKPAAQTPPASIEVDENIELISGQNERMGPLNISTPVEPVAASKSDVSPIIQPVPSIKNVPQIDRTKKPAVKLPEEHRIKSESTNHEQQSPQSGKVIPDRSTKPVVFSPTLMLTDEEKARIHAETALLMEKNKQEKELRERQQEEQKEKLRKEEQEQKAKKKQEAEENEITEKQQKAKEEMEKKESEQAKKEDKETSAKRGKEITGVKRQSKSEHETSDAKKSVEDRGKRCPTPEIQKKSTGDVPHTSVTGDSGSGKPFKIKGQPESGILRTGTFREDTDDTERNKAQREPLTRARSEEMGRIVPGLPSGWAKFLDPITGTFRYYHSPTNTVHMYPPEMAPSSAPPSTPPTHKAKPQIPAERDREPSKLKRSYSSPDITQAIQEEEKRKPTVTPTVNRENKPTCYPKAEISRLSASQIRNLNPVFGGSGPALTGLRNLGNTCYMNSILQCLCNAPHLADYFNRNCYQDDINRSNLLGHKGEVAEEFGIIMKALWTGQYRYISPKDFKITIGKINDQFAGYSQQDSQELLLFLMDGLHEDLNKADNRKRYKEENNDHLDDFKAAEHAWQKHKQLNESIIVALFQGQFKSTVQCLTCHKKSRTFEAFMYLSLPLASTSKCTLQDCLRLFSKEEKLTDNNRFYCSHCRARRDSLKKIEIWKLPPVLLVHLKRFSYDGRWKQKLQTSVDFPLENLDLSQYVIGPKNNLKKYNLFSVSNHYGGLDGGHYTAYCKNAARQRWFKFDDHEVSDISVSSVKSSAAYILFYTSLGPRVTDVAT
How it was run: as §1

Measured: log2 ratio of Biotin-Ahx-Ub-VS probe labelling

Chain of USP54 (Q70EL1 whole entry): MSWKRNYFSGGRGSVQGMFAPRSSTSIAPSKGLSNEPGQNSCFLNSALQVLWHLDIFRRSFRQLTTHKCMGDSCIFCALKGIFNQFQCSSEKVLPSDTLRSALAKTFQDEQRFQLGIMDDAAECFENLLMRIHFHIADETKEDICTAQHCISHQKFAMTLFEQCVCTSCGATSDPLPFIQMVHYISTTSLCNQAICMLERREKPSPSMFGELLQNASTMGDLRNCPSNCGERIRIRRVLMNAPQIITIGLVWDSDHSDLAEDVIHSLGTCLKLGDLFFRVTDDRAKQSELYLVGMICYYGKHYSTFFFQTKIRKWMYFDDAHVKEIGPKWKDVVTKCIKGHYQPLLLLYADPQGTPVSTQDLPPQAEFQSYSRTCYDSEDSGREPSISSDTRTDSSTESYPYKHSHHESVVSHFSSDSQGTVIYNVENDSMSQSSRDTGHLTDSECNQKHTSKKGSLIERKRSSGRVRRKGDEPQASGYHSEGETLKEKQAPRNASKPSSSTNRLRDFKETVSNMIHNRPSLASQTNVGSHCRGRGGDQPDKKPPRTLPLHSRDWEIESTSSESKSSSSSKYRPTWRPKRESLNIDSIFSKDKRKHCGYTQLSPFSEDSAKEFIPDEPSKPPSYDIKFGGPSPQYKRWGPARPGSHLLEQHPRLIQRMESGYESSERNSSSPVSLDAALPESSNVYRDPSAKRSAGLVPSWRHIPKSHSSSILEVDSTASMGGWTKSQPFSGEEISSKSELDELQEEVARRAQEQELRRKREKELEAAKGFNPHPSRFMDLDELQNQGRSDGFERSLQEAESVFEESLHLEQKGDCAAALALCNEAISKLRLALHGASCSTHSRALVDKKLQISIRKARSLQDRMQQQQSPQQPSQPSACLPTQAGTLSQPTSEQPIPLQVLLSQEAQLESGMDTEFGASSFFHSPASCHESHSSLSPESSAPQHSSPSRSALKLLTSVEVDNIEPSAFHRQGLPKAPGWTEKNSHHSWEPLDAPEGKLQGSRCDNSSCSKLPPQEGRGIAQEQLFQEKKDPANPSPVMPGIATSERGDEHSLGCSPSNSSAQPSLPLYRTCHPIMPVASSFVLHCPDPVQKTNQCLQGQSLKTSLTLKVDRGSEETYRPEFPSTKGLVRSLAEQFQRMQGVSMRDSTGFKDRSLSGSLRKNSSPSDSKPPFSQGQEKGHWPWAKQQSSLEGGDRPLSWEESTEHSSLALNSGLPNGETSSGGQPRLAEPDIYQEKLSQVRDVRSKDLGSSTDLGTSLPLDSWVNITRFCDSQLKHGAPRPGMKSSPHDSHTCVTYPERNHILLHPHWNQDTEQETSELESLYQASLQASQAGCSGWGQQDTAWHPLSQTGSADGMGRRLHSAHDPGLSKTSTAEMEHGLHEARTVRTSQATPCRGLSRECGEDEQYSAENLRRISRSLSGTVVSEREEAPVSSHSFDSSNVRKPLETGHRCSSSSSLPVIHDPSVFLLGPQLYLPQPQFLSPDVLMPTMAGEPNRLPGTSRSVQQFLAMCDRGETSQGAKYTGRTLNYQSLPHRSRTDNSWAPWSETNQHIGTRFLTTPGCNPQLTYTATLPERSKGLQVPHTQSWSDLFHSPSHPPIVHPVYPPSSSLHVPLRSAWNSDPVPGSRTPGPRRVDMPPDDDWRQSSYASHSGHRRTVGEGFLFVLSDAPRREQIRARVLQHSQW
Chain of USP7 (Q93009 whole entry, looked up): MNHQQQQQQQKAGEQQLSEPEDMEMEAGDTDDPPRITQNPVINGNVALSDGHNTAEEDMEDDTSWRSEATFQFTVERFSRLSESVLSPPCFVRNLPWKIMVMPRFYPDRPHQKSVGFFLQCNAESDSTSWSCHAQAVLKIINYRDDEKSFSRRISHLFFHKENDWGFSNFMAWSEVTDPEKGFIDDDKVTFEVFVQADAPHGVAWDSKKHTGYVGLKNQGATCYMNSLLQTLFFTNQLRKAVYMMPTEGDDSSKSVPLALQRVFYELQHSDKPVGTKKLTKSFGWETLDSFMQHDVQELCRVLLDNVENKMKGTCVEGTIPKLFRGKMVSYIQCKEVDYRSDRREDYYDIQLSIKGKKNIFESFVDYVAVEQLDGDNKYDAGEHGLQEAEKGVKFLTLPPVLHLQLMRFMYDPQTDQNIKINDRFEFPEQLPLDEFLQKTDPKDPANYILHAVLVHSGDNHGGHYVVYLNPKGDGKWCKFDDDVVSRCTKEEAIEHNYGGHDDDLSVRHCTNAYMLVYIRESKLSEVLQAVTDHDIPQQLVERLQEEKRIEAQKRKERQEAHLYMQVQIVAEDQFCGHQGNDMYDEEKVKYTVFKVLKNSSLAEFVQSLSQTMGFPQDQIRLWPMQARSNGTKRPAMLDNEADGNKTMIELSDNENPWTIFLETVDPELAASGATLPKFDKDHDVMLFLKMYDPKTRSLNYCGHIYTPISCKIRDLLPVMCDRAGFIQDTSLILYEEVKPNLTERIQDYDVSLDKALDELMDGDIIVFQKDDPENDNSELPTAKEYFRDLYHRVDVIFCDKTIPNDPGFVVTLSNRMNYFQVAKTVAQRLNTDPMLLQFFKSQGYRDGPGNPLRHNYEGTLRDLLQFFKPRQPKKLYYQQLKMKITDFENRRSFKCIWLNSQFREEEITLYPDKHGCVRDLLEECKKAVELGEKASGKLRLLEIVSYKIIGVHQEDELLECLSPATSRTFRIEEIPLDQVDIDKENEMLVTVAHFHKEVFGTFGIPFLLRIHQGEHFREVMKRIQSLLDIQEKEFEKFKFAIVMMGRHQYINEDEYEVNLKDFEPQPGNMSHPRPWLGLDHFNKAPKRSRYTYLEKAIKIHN
Chain of USP46 (P62068 whole entry): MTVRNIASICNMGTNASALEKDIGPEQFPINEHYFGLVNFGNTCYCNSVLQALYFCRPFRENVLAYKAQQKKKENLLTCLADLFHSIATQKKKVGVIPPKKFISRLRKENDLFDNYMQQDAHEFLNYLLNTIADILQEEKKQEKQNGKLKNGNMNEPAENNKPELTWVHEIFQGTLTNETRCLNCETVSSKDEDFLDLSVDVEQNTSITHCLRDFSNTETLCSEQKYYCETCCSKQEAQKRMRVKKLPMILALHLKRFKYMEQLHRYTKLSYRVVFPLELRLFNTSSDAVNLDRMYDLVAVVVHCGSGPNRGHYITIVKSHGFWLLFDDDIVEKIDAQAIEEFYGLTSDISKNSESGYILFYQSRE

Cl.O=C(CCl)N1CCCC(c2ncc[nH]2)C1 (stereo not drawn)
inactive: USP42 -0.153 | USP46 0.183 | USP47 -0.357 | USP48 -0.331 | USP5 0.191 | USP54 0.506 | USP7 -0.273 | USP8 -0.0352
